Assay outcomes (PubChem)
a7 integrin act = qHTS for Activators of Integrin-Mediated Alleviation for Muscular Dystrophy; Potency, µM (series often up to 38.3 µM), most hits filed as activators; AID 624291, 2012; 350,000 tested, 0.064% active; alpha7betagal myoblasts, beta-gal FDG fluorescence, 48 h; also: nearly all actives have a fitted effect of over 60% in size
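Alpha7betagal+/- myoblasts (passage 13) were plated 16-24 hr, then exposed to compounds (1:260 dilution of DMSO stock) for 48 hours at 37C. After MPER lysis, β-galactosidase reporter activity was read as FDG fluorescence (ex 480/em 540) after 30 minutes.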
BCR signal inh = qHTS Assay to Find Inhibitors of Chronic Active B-Cell Receptor Signaling | 340,000 tested, 0.05% active | Potency, µM (series often up to 46.1 µM), most hits filed as inhibitors | ABC-DLBCL IkBa-CBG/CBR reporter, luminescence ratio, 4 h; active = well fitted inhibition curve with a large enough effect in the signal ratio, with a control signal flat, not every such curve was filed as active; inconclusive = small, poorly fitted or top-dose-only effect, or effect the other way, or a change in a side signal; the % refers to the signal ratio
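TMD8 human ABC-DLBCL cells with doxycycline-inducible IκBα–green luciferase fusion and unfused red luciferase, in 0.5% FBS medium; compounds up to 46 uM, 4 h at 37C. Green/red luminescence ratio, filter-overlap corrected, fitted to concentration-response curves.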
RORgamma inh = qHTS for inhibitors of ROR gamma transcriptional activity. Potency, µM (highest dose often 53.6 µM), usual class: inhibitors. AID 2551, 2010. Nuclear receptor ROR-gamma (Mus musculus), P51450. 310,000 tested, 5.4% active. Drosophila S2 Gal4-RORgamma UAS-luciferase reporter, 20 h; also: nearly all actives have a fitted effect of over 60% in size
Target sequence (P51450 whole entry, looked up, the tested form may be a part): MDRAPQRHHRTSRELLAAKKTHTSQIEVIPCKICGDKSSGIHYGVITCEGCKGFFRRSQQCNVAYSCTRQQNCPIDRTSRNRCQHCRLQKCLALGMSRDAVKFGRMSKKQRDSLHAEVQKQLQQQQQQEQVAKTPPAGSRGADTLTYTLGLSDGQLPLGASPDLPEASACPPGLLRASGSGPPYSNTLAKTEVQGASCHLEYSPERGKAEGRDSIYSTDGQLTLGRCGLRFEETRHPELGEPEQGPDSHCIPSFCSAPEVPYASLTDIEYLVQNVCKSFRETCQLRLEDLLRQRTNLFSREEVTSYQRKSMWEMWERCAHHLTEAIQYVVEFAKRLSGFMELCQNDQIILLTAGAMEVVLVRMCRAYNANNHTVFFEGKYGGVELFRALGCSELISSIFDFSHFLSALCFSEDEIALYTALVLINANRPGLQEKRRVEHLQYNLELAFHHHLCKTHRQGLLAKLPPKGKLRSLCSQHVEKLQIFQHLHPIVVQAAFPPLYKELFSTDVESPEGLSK
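Drosophila S2 cells stably expressing Gal4-DBD/mouse RORγ fusion under metallothionein promoter plus UAS-luciferase; compound 1 h, then 700 uM CuSO4 induction for 20 h at ambient temperature; inhibition read as reduced luminescence.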
uPA generation = qHTS for Inhibitors of Cell Surface uPA Generation; cell surface uPA generation assay, qHTS; Potency, µM (series often up to 38.3 µM), usual class: inhibitors; 330,000 tested, 0.31% active; active = well fitted inhibition curve with a large enough effect; inconclusive = small, poorly fitted or top-dose-only effect; inactive = no such curve, though single readings can be large or run the other way; tested in mouse RAW 264.7 cells; also: nearly all actives have a fitted effect of over 55% in size
Mito fusion act = qHTS Assay for Small Molecule Inhibitors of Mitochondrial Division or Activators of Mitochondrial Fusion | S. cerevisiae fusion-defective mutant growth rescue, CellTiterGlo 48 h | Potency, µM (top dose mostly 46.1 µM), hits mostly activators | 320,000 tested, 0.23% active | AID 485298, 2010; also: nearly all actives have a fitted effect of over 45% in size
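Luminescent cell viability in 1536-well qHTS format served as the measure of rescued growth in ts fusion-mutant S. cerevisiae cultured on non-fermentable YPEG for 48 hours at 37C.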
VP16 counter = VP16 counterscreen qHTS for inhibitors of ROR gamma transcriptional activity | Drosophila S2 Gal4-VP16 UAS-luciferase, luminescence, 20 h | Potency, µM (titrated, usually from 53.6 µM), usual class: inhibitors | 310,000 tested, 3.5% active | AID 2546, 2010;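 also: Gal4-VP16 expression switched on by copper sulfate through the metallothionein promoter; nearly all actives have a fitted effect of over 50% in size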
Each line names hits and unclear results; the compound was inactive in the other large screens. Hits are enriched below; roughly 5.5% of the tested compounds scored in any of these assays. Unless noted, calls follow the shape of the dose curve; as a rule, active = well fitted curve in the direction sought with a large enough effect; inconclusive = small, poorly fitted or top-dose-only effect, or another doubt; inactive = no such curve, though single readings can be large; an effect the other way counts as inactive or inconclusive.

COc1cc(OC)cc(C(=O)NC(=S)Nc2nnn(C)n2)c1	a7 integrin act inconclusive, BCR signal inh inconclusive, RORgamma inh inconclusive, VP16 counter 25µM
Cc1ccc(/C=C2\SC(=S)N(CCCC(=O)Nc3ccc(O)cc3)C2=O)cc1	BCR signal inh inconclusive, RORgamma inh 0.0501µM (no result: VP16 counter)
Oc1ccc(N=Nc2ccc3c(c2)OCCO3)c2cccnc12	none
CNC(=O)c1ccsc1NC(=O)c1ccc(S(=O)(=O)N2CCCc3ccccc32)cc1	RORgamma inh inconclusive, uPA generation inconclusive
COc1cccc(NC(=O)CSc2c(C)cnc3c2c(=O)n(C)c(=O)n3C)c1	none (no result: a7 integrin act, RORgamma inh, uPA generation, Mito fusion act, VP16 counter)
Cc1cc(C)c(NC(=S)NC(=O)c2ccc(-c3ccccc3)cc2)c(C)c1	RORgamma inh 4.5µM, VP16 counter 5.6µM
O=C(NNC(=S)Nc1ccccc1Cl)c1ccccc1Br	BCR signal inh inconclusive, RORgamma inh 7.9µM, VP16 counter inconclusive
COc1cccc(OC)c1C1=NC(C)(C)CO1	none
CCOC(=O)c1sc2nc(C)nc(NCc3cccnc3)c2c1C	BCR signal inh inconclusive
Cc1ccccc1NC(=O)c1nc[nH]c1C(=O)NCc1ccccc1	BCR signal inh inconclusive, RORgamma inh 2.8µM, VP16 counter 5µM
O=C(CCSc1ccc(Cl)cc1)c1ccco1	BCR signal inh inconclusive, RORgamma inh 11µM, VP16 counter inconclusive
Cc1ccc(C2=NC3(CCCC3)NC2=S)cc1	RORgamma inh 2.51µM, VP16 counter 7.94µM
O=C(c1ccccc1)N1N=C(c2ccccc2)CC1c1ccccc1O (centres undefined)	BCR signal inh inconclusive, RORgamma inh 4.5µM, VP16 counter 4µM
Cc1nn(-c2ccccc2)c2c1C(c1cccs1)C(C#N)=C(N)O2 (centres undefined)	BCR signal inh inconclusive
Cc1ccc(/C=N/NC(=O)c2ccncc2)cc1	none
Cc1cccc(C(=O)NNC(=O)C23CC4CC(CC(C4)C2)C3)c1O	RORgamma inh 6.3µM, VP16 counter inconclusive (no result: uPA generation)
O=C(/C=C/c1c(F)cccc1Cl)N1CCc2ccccc2C1	RORgamma inh 0.4µM, Mito fusion act inconclusive
COC(=O)C1=C[C@@H](C(=O)OC)C2C3=C(C(=O)[C@@]2(C)NC(=O)c2ccccc2)[C@H](c2ccccc2)[C@@H]2C(=O)N(c4ccccc4)C(=O)[C@@H]2[C@@H]3C1 (some centres undefined)	none (no result: a7 integrin act, BCR signal inh, uPA generation, Mito fusion act)
CCn1ccnc1CN(C)Cc1nc(-c2ccccc2)no1	BCR signal inh inconclusive, RORgamma inh inconclusive, VP16 counter inconclusive
CC(C)C(C)NC(=O)CSc1nc2scc(-c3ccco3)c2c(=O)n1-c1ccccc1 (centres undefined)	RORgamma inh inconclusive, VP16 counter 14µM
COc1cccc(NC(=O)c2ccc3c(c2)CCCC3)c1	a7 integrin act 5.6µM, BCR signal inh inconclusive
C=CCN(CC=C)C(=S)NC(=O)Cc1cccc2ccccc12	BCR signal inh inconclusive, RORgamma inh 0.2µM, VP16 counter 0.79µM
CCN(Cc1ccccc1)S(=O)(=O)c1ccc(C(=O)N(CCCN(C)C)c2nc3cc(C)cc(C)c3s2)cc1	BCR signal inh inconclusive (no result: RORgamma inh, VP16 counter)
Oc1c(C=C2N=c3ccccc3=N2)sc(=S)n1-c1ccc(F)cc1	BCR signal inh inconclusive, RORgamma inh inconclusive, VP16 counter 13µM
S=C(NC1CCCCC1)NN(c1ccccc1)c1ccccc1	RORgamma inh 2.5µM, VP16 counter 5.6µM
Cc1ccc2nc(SCC(=O)NC(=O)NCc3ccco3)[nH]c2c1	BCR signal inh inconclusive, VP16 counter 17.8µM
CCN1CCN(C(c2ccc(C(F)(F)F)cc2)c2ccc3cccnc3c2O)CC1 (centres undefined)	a7 integrin act inconclusive, RORgamma inh 1.1µM, VP16 counter 1.3µM
O=[N+]([O-])c1ccc(C[n+]2cccc3c4ccccc4ccc32)cc1	none
Oc1ccc(-c2nnc(-c3ccc(O)cc3)nn2)cc1	BCR signal inh inconclusive, RORgamma inh 11.2µM, VP16 counter inconclusive
C=CCNC(=S)NNC(=O)c1cc(O)ccc1O	a7 integrin act inconclusive
COc1ccc(-n2c(/C=C(\C)O)nc(=O)c3c(C)cc(C)nc32)cc1	Mito fusion act 20µM
Cc1ccc(-c2noc(N=O)c2NO)cc1	BCR signal inh inconclusive, RORgamma inh 0.708µM, VP16 counter 0.631µM
